Sampled rows, rich in hits. Any-hit rate of the full collection: about 1.9%.
NR1D1 modulator – Rev-erb alpha (human) modulation | P20393 | Rev-erbα–FITC-DNA binding, fluorescence polarization, 90 min | activity, % at 10 µM | hit rate 0.79% among 370,000;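 active means activity above about 14%, limit read from the data; passing the limit was not always enough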;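 further: 0% = DMSO wells with 35 nM protein and 100% = DMSO wells with 750 nM protein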
Target sequence (P20393 whole entry, looked up): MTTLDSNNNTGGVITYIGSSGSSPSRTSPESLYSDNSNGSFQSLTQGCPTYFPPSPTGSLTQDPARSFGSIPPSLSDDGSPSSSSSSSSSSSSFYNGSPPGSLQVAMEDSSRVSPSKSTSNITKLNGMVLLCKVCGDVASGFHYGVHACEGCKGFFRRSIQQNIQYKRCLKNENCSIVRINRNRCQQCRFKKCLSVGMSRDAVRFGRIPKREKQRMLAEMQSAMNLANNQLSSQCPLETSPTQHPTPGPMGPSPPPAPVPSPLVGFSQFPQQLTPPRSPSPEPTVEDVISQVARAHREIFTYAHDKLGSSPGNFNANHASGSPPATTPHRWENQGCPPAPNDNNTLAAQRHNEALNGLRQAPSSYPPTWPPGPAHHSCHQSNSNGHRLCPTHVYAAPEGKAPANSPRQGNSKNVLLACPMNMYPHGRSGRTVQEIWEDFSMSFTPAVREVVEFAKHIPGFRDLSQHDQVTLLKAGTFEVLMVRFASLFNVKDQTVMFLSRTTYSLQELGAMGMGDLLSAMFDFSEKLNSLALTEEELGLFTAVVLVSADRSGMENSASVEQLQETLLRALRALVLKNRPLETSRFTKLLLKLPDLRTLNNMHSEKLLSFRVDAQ
EBNA-1 inhibitor – blocks EBNA-1 binding to DNA | EBNA-1 DNA binding, fluorescence polarization | inhibition, % at 14.8 µM | hit rate 0.34% among 300,000; in the data active means inhibition above about 28%
aDG glyco up – increases alpha dystroglycan glycosylation; activation, % at 10 µM; AID 624168; Pro5-aDG cells, alpha-DG glycosylation AlphaScreen (IIH6); 0% Pro5, 100% B10-LARGE cell signal; hit rate 0.22% among 360,000;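 active means activation of at least 8% versus controls, or a plate z-score of at least 8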;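 further: Pro5 are CHO cells carrying HIG-tagged alpha-DG that lacks glycosylation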
p47phox inh – blocks human p47phox regulatory protein of NADPH oxidases | P14598 | p47phox/p22phox peptide binding, fluorescence polarization, 2 h | inhibition, % at 24.7 µM | hit rate 0.53% among 220,000 | AID 1274;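 active means inhibition above about 30%, limit read from the data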;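 further: 0% = p47phox with labelled peptide and 100% = labelled peptide alone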
ZTA DNA inh – counter-screen for EBNA-1 inhibitors: inhibitors of Epstein-Barr virus ZTA | hit rate 0.15% among 320,000 | ZTA-DNA binding, fluorescence polarization | inhibition, % at 11 µM | AID 2234 | P03206; in the data active means inhibition above about 33%
PG9 binder – PG9 antibody binding by small molecule; inhibition, % at 6.7 µM; TR-FRET gp120-PG9 antibody binding; hit rate 0.43% among 360,000; in the data active means inhibition above about 8.5%
* hit, by the source's call; x = not tested or not shown; + = active, no number.

SMILES	NR1D1 modulator	EBNA-1 inhibitor	aDG glyco up	p47phox inh	ZTA DNA inh	PG9 binder
O=C(c1ccoc1)N1CCN(c2cc(-c3ccco3)nc3cc(-c4ccco4)nn23)CC1	-21	x	x	x	x	x
C=C(C)c1cccc(C(C)(C)NC(=O)N(C)C2CCN(C)CC2)c1	3	x	0	110*	x	-1
CC(C)n1nnnc1C1(C)CCCCC(=O)N1Cc1cccc(C(F)(F)F)c1 (stereo not given)	-4	x	x	x	x	x
COc1ccc(N2C(=NC(=O)C3CCCCC3)SC3CS(=O)(=O)CC32)cc1OC (stereo not given)	9	5	0	x	19	-3
CCOc1ccc2nc(NC(=O)c3cccc(-c4cc5ccccc5oc4=O)c3)sc2c1	0	19	0	57*	-12	0
CCOC(=O)[C@@]12CCCC=C1N(CCc1ccc(Cl)cc1)C(=O)[C@H]2CC(=O)NCc1cccc(C(F)(F)F)c1	1	x	x	x	x	x
O=C(O)c1cccc(-n2sc3ccccc3c2=O)c1	-3	x	0	x	22	0
CCOC(=O)C1=C(O)c2ccccc2C(=O)/C1=C\c1ccc(C)cc1	x	-5	1	57*	7	x
Cc1ccc(Nc2nc(-c3ccc(S(=O)(=O)N4CCOCC4)cc3)cs2)cc1Cl	8	31*	0	16	-3	0
O=c1c2c([N+](=O)[O-])cc([N+](=O)[O-])cc2sn1-c1ccc(Br)cc1	x	-13	0	74*	-19	x
CCOc1ccc(-n2nc3c(=S)[nH]nc(C)c3c2C)cc1	4	4	1	-8	-2	42*
CCOC(=O)c1cc(-c2ccccc2)sc1NC(=O)COC(=O)c1cccc(S(N)(=O)=O)c1	11	77*	-1	6	19	1
CCOC(=O)CCC(=O)Nc1ccc(S(=O)(=O)N2CCC(C)CC2)cc1	2	-3	0	31*	-5	0
Cc1ccc(C(=O)Nc2cccc([N+](=O)[O-])c2)cc1S(=O)(=O)Nc1ccc(C(=O)O)cc1	-1	3	0	60*	0	-3
CCC(C)C(NC(=O)c1ccccc1NC(=O)c1ccc(OC)cc1)C(=O)NCc1ccco1 (stereo not given)	2	5	0	50*	3	2
Cc1ccc(-n2c(O)c(C=NC3CCS(=O)(=O)C3)c3ccccc3c2=O)cc1 (stereo not given)	-4	6	0	51*	4	1
Cc1c(C(C)C)c(=O)n(-c2ccc(S(=O)(=O)NC3CCCCC3)cc2)n1C	-1	-6	6	0	-10	0
Cc1ccccc1Cn1c(=O)n(CCC(=O)NCc2ccc3c(c2)OCO3)c(=O)c2ccccc21	0	16	0	37*	-2	2
CCN(CC)c1ccc(N=Cc2c(C)[nH]c3ccccc23)cc1	1	199*	0	-6	188*	-14
O=C(Nc1cccc(O)c1)c1cc(-c2cccs2)on1	1	-11	0	x	0	-1
O=C(O)CCNc1cc(N2CCN(C(=O)c3ccco3)CC2)c2noc3c2c1C(=O)c1ccccc1-3	-16	127*	0	x	163*	-79
CCOc1ccc(-n2nc3c(=O)[nH]nc(C)c3c2C)cc1	1	-2	0	57*	-11	1
COc1ccc(C2C(C(=O)N3CCN(C=O)CC3)CC(=O)N2c2ccc(OC)cc2)cc1 (stereo not given)	4	x	x	x	x	x
COCCn1c(SCC(=O)Nc2cc(C)on2)nc2ccccc2c1=O	2	x	0	x	13	-1
CO[C@H]1C[C@H](O[C@H]2[C@H](C)[C@@H](OC3O[C@H](C)C[C@H](N(C)C)[C@H]3OC(C)=O)[C@@H](C)C[C@]3(CO3)C(=O)[C@H](C)[C@@H](OC(C)=O)[C@@H](C)[C@@H](C)OC(=O)[C@@H]2C)O[C@@H](C)[C@@H]1OC(C)=O (stereo not given in full)	0	x	x	x	x	x
SMILES	NR1D1 modulator	EBNA-1 inhibitor	aDG glyco up	p47phox inh	ZTA DNA inh	PG9 binder
O=C(CSc1nnc(Cn2nnc3ccccc32)o1)Nc1cccc(Cl)c1	-1	3	0	5	8	1
CCCCNC(=O)C[C@H]1C[C@@]2(C(=O)OC)C(=C[C@H](C(C)C)O[C@@H]2C2CC2)N(CCc2ccc(OC)c(OC)c2)C1=O	-3	x	x	x	x	x
Cc1ccc2nc(N3CCN(c4ccccc4)CC3)c(C=O)c(=O)n2c1	4	0	0	-2	-15	-2
CCCCCCCCN1C(=O)N2Cc3cc(OC)ccc3C2CS1(=O)=O (stereo not given)	-10	x	x	x	x	x
CC(C)CNC(=O)NC(=O)COC(=O)c1cccc(NS(=O)(=O)c2ccc(F)c(F)c2)c1	-1	17	0	-5	-5	-1
CCCn1c(=C(C#N)C#N)s/c(=C2\C=Cc3ccccc3N2CC)c1=O	3	x	0	37*	x	-1
COc1ccc(-n2c(Cc3cc(=O)[nH]c(=O)[nH]3)nnc2SCC(=O)Nc2ccccc2)cc1	-2	2	0	47*	4	-1
Cc1c(C=O)c(=O)n(-c2ccccc2)n1C	-3	+	0	-3	+	-4
CCCCNC(=O)CNC(=O)c1nn(-c2ccc(OC)cc2)c(=O)c2ccccc12	4	-2	0	x	-3	-1
CC(NS(C)(=O)=O)C(c1cccs1)N1CCN(Cc2ccccc2)CC1 (stereo not given)	2	0	0	169*	0	0
C=CC[C@H]1c2ccccc2[C@H]2N3N=Cc4ccccc4[C@H]3[C@H](CCc3ccccc3)C(=O)N2N1C(=O)c1ccccc1	-6	x	x	x	x	x
Cc1cc(NC(=O)c2ccc(NS(=O)(=O)c3ccc(F)cc3)cc2)no1	1	x	x	x	x	x
CCOC(=O)c1c(C)nc(C)c(C(=O)OCC)c1-c1ccc(OC)cc1	1	5	0	-14	-10	-1
C[C@@H](N)P(=O)(O)C[C@H](Cc1ccccc1)C(=O)O	4	x	x	x	x	x
CCc1cc2c(=O)nc3n(c2s1)Cc1ccccc1/C3=C(/O)c1ccccc1Cl	3	6	0	74*	7	-1
COc1ccc(/C(O)=C2/C(=O)C(=O)N(CCN(C)C)C2c2ccccc2)cc1Cl (stereo not given)	-3	8	0	-5	-12	8.7*
COc1ccccc1NC(=O)CSc1ccc2nnc(-c3ccc(C)cc3)n2n1	-2	-5	0	35*	-4	1
O=C(Nc1ccc(-c2nc3ccccc3o2)cc1)c1ccc2c(c1)OCO2	0	18	0	-139	-11	2
Cc1cc(C)c2c(N)c(C(=O)Nc3ccccc3Cl)sc2n1	0	2	0	x	21	-1
CC(=O)c1sc(Nc2nc3ccc(F)cc3s2)nc1C	-3	2	0	x	16	0
CC(=O)c1c(C)[nH]c(C(=O)Nc2cc(C)ccc2C)c1C	-2	-3	0	-8	-15	0
Cc1ccc(-c2nnc(SCC(=O)Nc3ccc(S(=O)(=O)N4CCCCCC4)cc3)o2)cc1	0	-2	0	-142	9	2
CC(=O)Nc1nc(COc2ccccc2)cs1	0	8	0	-5	-3	-4

Screening results as filed in PubChem.
